According to PubChem BioAssay AID1159580 (chemical genetic matrix, 2015):
Out of some 5,500 compounds screened, about 2,000 (36%) were called active. Inconclusive results (about 18%) are left out. Rule as the data show it: active = normalized growth mostly below about 0.91 (no sharp cut-off); inconclusive = no clear call, values can overlap the other calls; inactive = mostly above about 0.92. Some of the results follow.

Assay: chemical genetic growth profiling, strain panel (AID 1159580);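 also: tested at 20 µM; growth read once vehicle control cultures reached saturation at 30 °C; 1 = growth at the plate median or of vehicle wells; lower values mean less growth of the strain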
Conditions: growth OD
[1] = S. cerevisiae deletion strains, locus YAL013W, strain DEP1, active compounds read low
[2] = S. cerevisiae deletion strains, locus YBR229C, strain ROT2, active compounds read low
[3] = S. cerevisiae deletion strains, locus YDL101C, strain DUN1, active compounds read low
[4] = S. cerevisiae deletion strains, locus YDL134C, strain PPH21, active compounds read low
[5] = S. cerevisiae deletion strains, locus YDR150W, strain NUM1, active compounds read low
[6] = S. cerevisiae deletion strains, locus YEL061C, strain CIN8, active compounds read low
[7] = S. cerevisiae deletion strains, locus YGR078C, strain PAC10, active compounds read low
[8] = S. cerevisiae deletion strains, locus YGR229C, strain SMI1, active compounds read low
[9] = S. cerevisiae deletion strains, locus YHR030C, strain SLT2, active compounds read low
[10] = S. cerevisiae deletion strains, locus YHR087W, strain rtc3, active compounds read low
[11] = S. cerevisiae deletion strains, locus YJR043C, strain POL32, active compounds read low
[12] = S. cerevisiae deletion strains, locus YJR075W, strain HOC1, active compounds read low
[13] = S. cerevisiae deletion strains, locus YKL190W, strain CNB1, active compounds read low
[14] = S. cerevisiae deletion strains, locus YLR039C, strain RIC1, active compounds read low
[15] = S. cerevisiae deletion strains, locus YLR058C, strain SHM2 (second series), active compounds read low
[16] = S. cerevisiae deletion strains, locus YLR085C, strain ARP6, active compounds read low
[17] = S. cerevisiae deletion strains, locus YLR262C, strain YPT6, active compounds read low
[18] = S. cerevisiae deletion strains, locus YML094W, strain GIM5, active compounds read low
[19] = S. cerevisiae deletion strains, locus YMR219W, strain ESC1, active compounds read low
[20] = S. cerevisiae deletion strains, locus YMR263W, strain SAP30, active compounds read low
[21] = S. cerevisiae deletion strains, locus YNL153C, strain GIM3, active compounds read low
[22] = S. cerevisiae deletion strains, locus YNL298W, strain CLA4 (second series), active compounds read low
[23] = S. cerevisiae deletion strains, locus YNL322C, strain KRE1, active compounds read low
[24] = S. cerevisiae deletion strains, locus YNR030W, strain Alg12, active compounds read low
[25] = S. cerevisiae deletion strains, locus YOL006C, strain TOP1, active compounds read low
[26] = S. cerevisiae deletion strains, locus YPL055C, strain LGE1, active compounds read low
[27] = S. cerevisiae deletion strains, locus YPL241C, strain CIN2, active compounds read low
[28] = S. cerevisiae deletion strains, locus YPR135W, strain CTF4, active compounds read low
[29] = S. cerevisiae strains, strain wild type, active compounds read low
[30] = S. cerevisiae deletion strains, locus YJL187C, strain SWE1, active compounds read low
[31] = S. cerevisiae deletion strains, locus YMR307W, strain GAS1, active compounds read low

Measured: normalized growth

O=[N+]([O-])c1ccccc1SCc1n[nH]c(=S)n1-c1cccc(C(F)(F)F)c1
inactive: [1] 0.973 | [2] 0.991 | S. cerevisiae deletion strains, locus YCL061C, strain MRC1, active compounds read low 0.989 | [3] 1 | [4] 1.01 | [5] 1.01 | [6] 0.969 | [7] 0.967 | [8] 0.994 | [9] 1.04 | [10] 1.01 | [11] 0.999 | [12] 1.02 | [13] 0.974 | [14] 0.988 | [15] 0.996 | [16] 0.87 | [17] 1.01 | [18] 0.967 | [19] 0.992 | [20] 1 | [21] 1.03 | [22] 0.932 | [23] 0.97 | [24] 0.94 | [25] 0.886 | [26] 0.99 | [27] 0.985 | [28] 1.13 | [29] 0.975

FC(F)(F)c1cccc(CSc2n[nH]c(=S)s2)c1
inactive: [5] 0.903 | [9] 0.728 | [17] 0.838 | [18] 0.914
active: [1] 0.774 | [2] 0.479 | [3] 0.522 | [4] 0.883 | [6] 0.861 | [7] 0.427 | [10] 0.592 | [30] 0.51 | [11] 0.791 | [12] 0.31 | [13] 0.887 | [14] 0.706 | [15] 0.797 | [16] 0.593 | [19] 0.606 | [20] 0.763 | [21] 0.533 | [22] 0.787 | [23] 0.873 | [24] 0.824 | [25] 0.409 | [27] 0.833 | [28] 0.638

O=[N+]([O-])c1cnc(Sc2nnc(SCc3cccc(C(F)(F)F)c3)s2)s1
active: S. cerevisiae deletion strains, locus YAR019C, strain CDC15, active compounds read low 0.098 | S. cerevisiae deletion strains, locus YBL105C, strain PKC1, active compounds read low 0.0818 | S. cerevisiae deletion strains, locus YBR135W, strain CKS1, active compounds read low 0.0984 | S. cerevisiae deletion strains, locus YBR136W, strain MEC1, active compounds read low 0.0945 | S. cerevisiae deletion strains, locus YBR160W, strain CDC28, active compounds read low 0.0963 | S. cerevisiae deletion strains, locus YDL017W, strain CDC7, active compounds read low 0.0822 | S. cerevisiae deletion strains, locus YDL028C, strain MPS1, active compounds read low 0.111 | [3] 0.107 | S. cerevisiae deletion strains, locus YDL108W, strain KIN28, active compounds read low 0.0971 | S. cerevisiae deletion strains, locus YDL132W, strain cdc53, active compounds read low 0.0889 | S. cerevisiae deletion strains, locus YDL214C, strain PRR2, active compounds read low 0.106 | S. cerevisiae deletion strains, locus YDR052C, strain DBF4, active compounds read low 0.0805 | S. cerevisiae deletion strains, locus YDR054C, strain cdc34, active compounds read low 0.0921 | S. cerevisiae deletion strains, locus YDR226W, strain ADK1, active compounds read low 0.0971 | S. cerevisiae deletion strains, locus YDR477W, strain SNF1, active compounds read low 0.101 | S. cerevisiae deletion strains, locus YER123W, strain YCK3, active compounds read low 0.111 | S. cerevisiae deletion strains, locus YER133W, strain GLC7, active compounds read low 0.107 | S. cerevisiae deletion strains, locus YFL009W, strain cdc4, active compounds read low 0.102 | S. cerevisiae deletion strains, locus YFL029C, strain CAK1, active compounds read low 0.098 | S. cerevisiae deletion strains, locus YFR003C, strain YPI1, active compounds read low 0.0893 | S. cerevisiae deletion strains, locus YFR019W, strain FAB1, active compounds read low 0.106 | S. cerevisiae deletion strains, locus YFR028C, strain CDC14, active compounds read low 0.0995 | S. cerevisiae deletion strains, locus YGR040W, strain KSS1, active compounds read low 0.0976 | S. cerevisiae deletion strains, locus YGR052W, strain FMP48, active compounds read low 0.101 | S. cerevisiae deletion strains, locus YGR092W, strain DBF2, active compounds read low 0.0989 | [9] 0.131 | S. cerevisiae deletion strains, locus YHR079C, strain IRE1, active compounds read low 0.0953 | S. cerevisiae deletion strains, locus YHR082C, strain KSP1, active compounds read low 0.13 | S. cerevisiae deletion strains, locus YHR205W, strain SCH9, active compounds read low -0.0106 | S. cerevisiae deletion strains, locus YIL147C, strain SLN1, active compounds read low 0.102 | S. cerevisiae deletion strains, locus YJL095W, strain BCK1, active compounds read low 0.118 | S. cerevisiae deletion strains, locus YJL128C, strain PBS2, active compounds read low 0.0978 | S. cerevisiae deletion strains, locus YJL157C, strain FAR1, active compounds read low 0.0837 | S. cerevisiae deletion strains, locus YJR016C, strain ILV3, active compounds read low 0.0869 | S. cerevisiae deletion strains, locus YJR066W, strain TOR1 (second series), active compounds read low 0.0917 | S. cerevisiae deletion strains, locus YJR066W, strain TOR1, active compounds read low 0.122 | S. cerevisiae deletion strains, locus YKL048C, strain ELM1, active compounds read low 0.111 | S. cerevisiae deletion strains, locus YKL067W, strain YNK1, active compounds read low 0.105 | S. cerevisiae deletion strains, locus YKL101W, strain HSL1, active compounds read low 0.1 | S. cerevisiae deletion strains, locus YKL193C, strain SDS22, active compounds read low 0.0958 | S. cerevisiae deletion strains, locus YKL203C, strain TOR2, active compounds read low 0.111 | S. cerevisiae deletion strains, locus YLR113W, strain HOG1, active compounds read low 0.127 | S. cerevisiae deletion strains, locus YLR133W, strain CKI1, active compounds read low 0.0966 | S. cerevisiae deletion strains, locus YLR403W, strain SFP1, active compounds read low -0.00531 | S. cerevisiae deletion strains, locus YML070W, strain DAK1, active compounds read low 0.103 | S. cerevisiae deletion strains, locus YMR001C, strain CDC5, active compounds read low 0.0974 | S. cerevisiae deletion strains, locus YMR205C, strain PFK2 (second series), active compounds read low 0.101 | S. cerevisiae deletion strains, locus YMR277W, strain FCP1, active compounds read low 0.0974 | S. cerevisiae deletion strains, locus YNL006W, strain LST8, active compounds read low 0.0863 | S. cerevisiae deletion strains, locus YNL020C, strain ARK1, active compounds read low 0.109 | S. cerevisiae deletion strains, locus YNL161W, strain CBK1, active compounds read low 0.0953 | S. cerevisiae deletion strains, locus YNL183C, strain NPR1, active compounds read low 0.093 | S. cerevisiae deletion strains, locus YNL207W, strain RIO2, active compounds read low 0.0918 | S. cerevisiae deletion strains, locus YNL222W, strain SSU72, active compounds read low 0.1 | S. cerevisiae deletion strains, locus YNL307C, strain MCK1 (second series), active compounds read low 0.108 | S. cerevisiae deletion strains, locus YOL078W, strain AVO1, active compounds read low 0.0995 | S. cerevisiae deletion strains, locus YOL136C, strain PFK27, active compounds read low 0.0976 | S. cerevisiae deletion strains, locus YOR061W, strain CKA2, active compounds read low 0.0984 | S. cerevisiae deletion strains, locus YOR119C, strain RIO1, active compounds read low 0.105 | S. cerevisiae deletion strains, locus YOR231W, strain MKK1, active compounds read low 0.0992 | S. cerevisiae deletion strains, locus YOR329C, strain SCD5, active compounds read low 0.0854 | S. cerevisiae deletion strains, locus YPL031C, strain PHO85, active compounds read low 0.103 | S. cerevisiae deletion strains, locus YPL153C, strain RAD53, active compounds read low 0.0944 | S. cerevisiae deletion strains, locus YPL204W, strain HRR25, active compounds read low 0.107 | S. cerevisiae deletion strains, locus YPL209C, strain IPL1, active compounds read low 0.0842 | S. cerevisiae deletion strains, locus YPL256C, strain CLN2, active compounds read low 0.133 | S. cerevisiae deletion strains, locus YPR025C, strain CCL1, active compounds read low 0.0989 | S. cerevisiae deletion strains, locus YPR106W, strain ISR1, active compounds read low 0.0861 | S. cerevisiae deletion strains, locus YPR111W, strain DBF20, active compounds read low 0.0999 | S. cerevisiae deletion strains, strain NNK1, active compounds read low 0.0942 | S. cerevisiae deletion strains, strain TSCII, active compounds read low 0.102

S=c1[nH]nc(SCCSc2n[nH]c(=S)s2)s1
active: [30] 0.93
inactive: [1] 0.969 | [2] 1.04 | [3] 0.947 | [4] 0.993 | [5] 1.03 | [6] 1.02 | [7] 0.952 | [8] 0.987 | [9] 1.1 | [10] 1.02 | [11] 1.02 | [12] 1.06 | [14] 1 | [15] 0.989 | [16] 0.945 | [17] 1.16 | [18] 0.988 | [19] 0.969 | [20] 0.994 | [31] 1 | [21] 1 | [22] 0.963 | [23] 0.987 | [24] 0.989 | [26] 0.965 | [27] 0.984 | [28] 1.02 | [29] 0.988

CC1C(=O)N(C)C(=O)c2nc[nH]c21 (centres undefined)
inactive: [1] 0.997 | S. cerevisiae deletion strains, locus YAL040C, strain CLN3, active compounds read low 0.993 | S. cerevisiae deletion strains, locus YCL061C, strain MRC1 (second series), active compounds read low 1 | [5] 1.01 | S. cerevisiae deletion strains, locus YDR363W, strain ESC2, active compounds read low 0.998 | S. cerevisiae deletion strains, locus YER002W, strain NOP16, active compounds read low 1 | [8] 0.992 | [31] 0.991 | S. cerevisiae deletion strains, locus YNL128W, strain TEP1, active compounds read low 1 | S. cerevisiae deletion strains, locus YNL175C, strain NOP13, active compounds read low 1 | S. cerevisiae deletion strains, locus YNL197C, strain WHI3, active compounds read low 0.989 | S. cerevisiae deletion strains, locus YNL224C, strain SQS1, active compounds read low 1 | [23] 0.992 | S. cerevisiae deletion strains, locus YOR083W, strain WHI5 (second series), active compounds read low 1.02 | [27] 1

Cc1nn(C)c(C)c1NS(=O)(=O)c1cc(Cl)sc1Cl
inactive: [1] 1 | [2] 1.03 | [3] 1.05 | [4] 1.02 | [5] 0.956 | [6] 1.03 | [7] 1.01 | [9] 1.04 | [10] 1.03 | [30] 1.02 | [11] 1.01 | [12] 1.02 | [14] 1 | [15] 1.03 | [16] 1.03 | [17] 0.993 | [18] 1.01 | [19] 1.01 | [20] 0.914 | [21] 1.04 | [22] 1.04 | [23] 1.01 | [24] 1.01 | [26] 1.01 | [27] 1.01 | [28] 1.14 | [29] 1.02
